Source: PubChem BioAssay AID588689 (Southern Research Specialized Biocontainment Screening …, 2011)
Screen size: about 340,000 compounds; about 1,000 (0.29%) were called active. Cut-off read from the data, not from the text of the source: inconclusive = inhibition above about 29% without an active follow-up result; inactive = below that. These entries were drawn from the full list. Potency and affinity values are given separately.

Molecular target: Genome polyprotein (Dengue virus type 2 (strain 16681-PDK53)) (UniProt P29991)
Experiment: Dengue-2 NS5 methyltransferase inhibitors, primary screen, biochemical, confirmation dose response (AID 588689)
Details: Dengue-2 NS5 methyltransferase capping enzyme assay, at 25 µM, stronger effect = higher value
[1] = measured here: pilot screen replicate inhibition

| Structure (SMILES) | inhibition | inhibition [1] |
| --- | --- | --- |
| CCOC(=O)C1(CC2CCCCO2)CCN(Cc2c(C)cc(C)cc2-n2cccn2)CC1 (centres undefined) | -10.8% (inactive) | – |
| COc1ccc(S(=O)(=O)N2CCCCC2)cc1NC(=O)COC(=O)c1ccco1 | -2.61% (inactive) | – |
| O=C(Nc1ccc(F)cc1)OCCOc1ccc([N+](=O)[O-])cc1 | -1.94% (inactive) | – |
| CC(C)(C)OC(=O)COc1cc(F)ccc1[N+](=O)[O-] | -8.99% (inactive) | – |
| Cc1cc(NC(=O)C2C3C(=O)N(CCC(C)C)C(C(=O)NCc4ccccc4)C34C=CC2(C)O4)no1 (centres undefined) | -10.5% (inactive) | – |
| Cc1ccc(C(C)C)c(OCC(=O)NCC(c2cccs2)N2CCOCC2)c1 (centres undefined) | 0.74% (inactive) | – |
| Cc1ccc(-n2c(-c3ccc(Cl)cc3Cl)n[nH]c2=S)cc1 | -16.5% (inactive) | -6.44% |
| COc1ccc(NS(=O)(=O)c2csc(C(=O)N3CCCC3)c2)c(OC)c1 | -6.24% (inactive) | – |
| O=C(COC(=O)Cc1n[nH]c(=O)c2ccccc12)NNC(=O)c1ccc(Br)cc1 | -4.04% (inactive) | – |
| CCC(=O)Nn1c(C)nnc1C | -2.7% (inactive) | – |
| Cc1ccc([C@H]2C(C(=O)O)=C[C@@H](CC3CCCC3)N2S(=O)(=O)c2ccc(C)cc2)cc1 | 20.2% (inactive) | – |
| Cc1ccc(S(=O)(=O)N2[C@@H](c3ccc(Cl)cc3)C(C(=O)O)=C[C@H]2CC2CCCC2)cc1 | 19.2% (inactive) | 4.89% |
| Cc1ccc(S(=O)(=O)N2[C@@H](c3ccc(Br)cc3)C(C(=O)O)=CC[C@H]2c2cccc(Cl)c2)cc1 | -1.32% (inactive) | 1.82% |
| Cc1ccc(S(=O)(=O)N2[C@@H](c3ccc(Cl)cc3)C(C(=O)O)=CC[C@H]2c2ccc(Cl)c(Cl)c2)cc1 | 27.3% (inactive) | – |
| Cc1ccc(S(=O)(=O)N2[C@@H](c3ccc(C(C)(C)C)cc3)C(C(=O)O)=CC[C@H]2c2ccc(Cl)c(Cl)c2)cc1 | 9.77% (inactive) | – |
| Cc1ccc(S(=O)(=O)N2[C@@H](c3ccccc3)C(C(=O)O)=CC[C@H]2c2ccc(Cl)c(Cl)c2)cc1 | 10.4% (inactive) | – |
| CCc1ccc([C@@H]2CC=C(C(=O)O)[C@H](c3ccc(Br)cc3)N2S(=O)(=O)c2ccc(C)cc2)cc1 | 25.8% (inactive) | 10.7% |
| Cc1ccc([C@H]2C(C(=O)O)=CC[C@@H](c3ccc(C)cc3)N2S(=O)(=O)c2ccc(C)cc2)cc1 | 5.29% (inactive) | -0.615% |
| O=C(N/N=C/c1cc(Br)c(Br)o1)c1cc2ccccc2o1 | -5.43% (inactive) | – |
| O=C1CCC[C@@H]2C[C@@]3(C[C@@H]4CCN1[C@H]24)Nc1cc(Cl)ccc1NC3=NCc1ccccc1 | -11.9% (inactive) | – |
| O=C(NCCCc1ccccc1)c1cccc(NC(=O)C2CCCCC2)c1 | -8.46% (inactive) | – |
| COc1ccc(C2=NN(C(=O)c3ccc(Cl)c([N+](=O)[O-])c3)C(c3ccccc3)C2)cc1 (centres undefined) | -4.55% (inactive) | – |
| Cc1ccc(NC(=S)NN2CCN(C)CC2)c(C)c1 | 3.57% (inactive) | – |
| Cn1c2cc(C#N)sc2c2cnn(Cc3ccc(F)cc3)c(=O)c21 | -9.27% (inactive) | -3.06% |
| Cc1ccccc1-c1cc(C(=O)NCc2cccc(C(F)(F)F)c2)n(CC2CC(c3cccnc3)=NO2)n1 (centres undefined) | 5.79% (inactive) | – |
| CCOc1ccccc1C=NNc1ccc([N+](=O)[O-])cn1 | -10.8% (inactive) | – |
| Cc1ccc(-c2cc(C(=O)N3CCC(C)CC3)c3ccccc3n2)cc1 | -0.67% (inactive) | – |

| Structure (SMILES) | inhibition | inhibition [1] |
| --- | --- | --- |
| COc1nnc(-c2ccccc2)s1 | -4.6% (inactive) | – |
| O=C(O)C1=CC[C@@H](c2ccc(Cl)cc2)N(S(=O)(=O)c2ccc(Cl)cc2)[C@H]1c1ccccc1 | 15.7% (inactive) | – |
| Cc1ccc(S(=O)(=O)N2[C@@H](c3ccc(Br)cc3)C(C(=O)O)=CC[C@H]2c2ccc(Cl)cc2)cc1 | 26.7% (inactive) | – |
| CCCCC1CCC(C(=O)NCC(c2ccco2)N2CCOCC2)CC1 (centres undefined) | -3.1% (inactive) | – |
| CCCCCn1c(=O)c(C(=O)OCC)c(O)c2ccccc21 | -0.68% (inactive) | – |
| CCCCn1c(=O)c(-c2ccccc2)c(O)c2ccccc21 | -4.09% (inactive) | – |
| CCCCn1c(=O)c(C(=O)OCC)c(O)c2ccccc21 | 3.24% (inactive) | – |
| CCn1c(=O)c(-c2ccccc2)c(O)c2ccccc21 | 0% (inactive) | – |
| O=C1C(=Cc2ccncc2)CCCc2ccccc21 | -20.6% (inactive) | – |
| O=C(NC(=S)N1CCCCCC1)c1cccc([N+](=O)[O-])c1 | -2.29% (inactive) | – |
| O=C(Cn1cc(C(F)(F)F)ccc1=O)NCCc1ccc(Cl)cc1Cl | -0.73% (inactive) | – |
| O=C(/C=C/c1ccccc1)C1C(=O)c2ccccc2C1=O | -1.46% (inactive) | – |
| Cc1ccc(/C=C/C(=O)C2C(=O)c3ccccc3C2=O)cc1 | 13.3% (inactive) | – |
| Cc1ccc(C)c(N2CCN(C(=O)C3CCCN(S(=O)(=O)c4c(C)noc4C)C3)CC2)c1 (centres undefined) | -2.75% (inactive) | – |
| O=C(NCCC1=CCCCC1)c1ccc(Cl)c([N+](=O)[O-])c1 | 0% (inactive) | – |
| O=C(O)c1ccc(NCCC2=CCCCC2)c([N+](=O)[O-])c1 | 5.44% (inactive) | – |
| Nc1c(C(=O)N/N=C/c2ccccc2)cnn1-c1ccccc1 | 1.53% (inactive) | – |
| O=C(O)c1ccc(NS(=O)(=O)c2ccc3c(c2)OCCCO3)cc1 | -0.76% (inactive) | – |
| COC(=O)c1ccc(C2Nc3ccc(/C(C)=N/NC(=O)C(OC)c4ccccc4)cc3C3C=CCC32)cc1 (centres undefined) | -4.05% (inactive) | – |
| CC(=O)c1ccc2c(c1)C1C=CCC1C(c1ccc(S(=O)(=O)N3CCOCC3)cc1)N2 (centres undefined) | 11.6% (inactive) | – |
| COc1ccc(C(=O)N/N=C(\C)c2ccc3c(c2)C2C=CCC2C(c2ccccc2)N3)cc1 (centres undefined) | 2.59% (inactive) | – |
| COc1ccc(NS(=O)(=O)c2ccc(NS(=O)(=O)c3cccc(C(=O)O)c3)cc2)cc1 | 0% (inactive) | – |
| COc1cccc(NS(=O)(=O)c2ccc3c(c2)CC(=O)N3)c1 | -6.98% (inactive) | – |
| O=C(O)c1ccc2c(c1)C1C=CCC1C(c1cc3c(cc1Br)OCO3)N2 (centres undefined) | 6.19% (inactive) | – |
| COc1cccc(NS(=O)(=O)c2ccc3c(c2)NC(=O)CC(=O)N3)c1 | -10.6% (inactive) | – |
| COc1ccc(CN2C3CCCC2CC(NC(=O)Nc2ccccc2)C3)cc1 (centres undefined) | -8.9% (inactive) | – |
